Records with an inconclusive call do not appear. Activity calls are given as the source filed them. Calls come from the whole dose curve; as a rule, active = well fitted inhibition curve with a large enough effect; inconclusive = small, poorly fitted or top-dose-only effect; inactive = flat fitted curve, though single readings scatter.
Key:
Experiment in all cases: Cytotoxic Profiling of Annotated Libraries Using Quantitative High-Throughput Screening (AID 1296008); note: nearly all actives have a fitted effect of over 60% in size
Conditions in all cases: Five cell lines viability, CellTiter-Glo ATP luminescence, 48-72 h; max response: active compounds read low
[1] = test system: CRL-7250
Procedure, shortened: (§1)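 Cells exposed to compounds for 48 or 72 hr at 37 degrees Celsius. Viability read as ATP-coupled luminescence with CellTiter-Glo after 10 min at room temperature.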

[2] = test system: HaCat
Procedure, shortened: as §1

[3] = test system: KB-3-1
Procedure, shortened: as §1

[4] = test system: NIH3T3
Procedure, shortened: as §1

Measured: max response
% is set by controls: 0 for no effect and ±100 for the full control effect.

CC(C)c1cc2c(c(O)c1O)[C@@]13CCCC(C)(C)C1[C@@H](O)[C@@H]2OC3=O (some centres not stated)
inactive: [1] 4.77% | [2] | [3] 7.44% | [4]

CC(C)(O)[C@@H]1CC[C@]2(CO)[C@@H](O)CC[C@](C)(O)[C@H]2[C@@H]1O[C@@H]1O[C@H](CO)[C@@H](O)[C@H](O)[C@H]1O
inactive: [1] 1.76% | [2] | [3] 8.79% | [4] 0.484%

CC(=O)/C=C/[C@H]1[C@](C)(O)[C@@H](O)[C@H](O)C2C(C)(C)CCC[C@@]21C (some centres not stated)
inactive: [1] -11.3% | [2] | [3] -3.39% | [4]

CC(C)(O)C(O)C(=O)OCc1ccc(O[C@@H]2O[C@H](CO)[C@@H](O)[C@H](O)[C@H]2O)cc1 (some centres not stated)
inactive: [1] -9.18% | [2] | [3] | [4] -2.16%

COc1ccc(C2COc3cc(O)ccc3C2)c(O)c1OC (configuration not stated)
inactive: [1] | [2] | [3] 1.88% | [4] -7.34%

C/C1=C\CC(C)(C)/C=C/C/C(C(=O)O)=C/CC1
inactive: [1] -3% | [2] | [3] -12.2% | [4]

CN1CCc2cc(Cl)c(O)cc2[C@@H](c2cccc3c2OCC3)C1
inactive: [1] | [2] -1.65% | [3] -4.72% | [4]

CC(O)CCc1ccc(O[C@@H]2O[C@H](CO)[C@@H](O)[C@H](O)[C@H]2O)cc1 (some centres not stated)
inactive: [1] 0.631% | [2] | [3] 2.69% | [4] -0.367%

CCN1CCN(C(=O)N[C@@H](C(=O)N[C@@H]2C(=O)N3[C@@H]2SC(C)(C)[C@@H]3C(=O)O)c2ccccc2)C(=O)C1=O
inactive: [1] -7% | [2] | [3] | [4]

N#CC1C(=O)N=C(c2cc(Cl)ccc2O)C=C1c1cc(OCc2ccccc2)cc(OCc2ccccc2)c1 (configuration not stated)
inactive: [1] | [2] | [3] | [4] 1.6%

CC(=O)/C=C/C1C(C)CC(O[C@@H]2O[C@H](CO)[C@@H](O)[C@H](O)[C@H]2O)CC1(C)C (some centres not stated)
inactive: [1] | [2] | [3] | [4]

O=C(OC[C@H]1O[C@H](O[C@H]2CO[C@H](CO)[C@@H](O)[C@@H]2O)[C@H](O)[C@@H](O)[C@H]1O)c1ccccc1
inactive: [1] -5.33% | [2] -15.9% | [3] -0.911% | [4] 4.33%

CC1(C)CCC2(C(=O)O)C(O)CC3(C)C(=CCC4C5(C)CCC(OC6OC(CO)C(O)C(O)C6OC6OC(CO)C(O)C(O)C6OC6OCC(O)(CO)C6O)C(C)(C)C5CCC43C)C2C1 (configuration not stated)
inactive: [1] -4.69% | [2] | [3] | [4]

C/C=C1\[C@H](O[C@@H]2O[C@H](CO)[C@@H](O)[C@H](O)[C@H]2O)OC=C(C(=O)OCCc2ccc(O)cc2)[C@H]1CC(=O)OCCc1ccc(O)cc1
inactive: [1] 0.139% | [2] | [3] -0.75% | [4] -3.77%

C[C@@H]1O[C@@H](O[C@H]2[C@H](O[C@H]3[C@H](O[C@H]4CC[C@@]5(C)C(CC[C@]6(C)C5CC=C5[C@@H]7CC(C)(C)C[C@@H](O)[C@]7(C)CC[C@]56C)[C@@]4(C)CO)O[C@H](C(=O)O)[C@@H](O)[C@@H]3O)O[C@H](C(=O)O)[C@H](O)[C@@H]2O)[C@H](O)[C@H](O)[C@H]1O (some centres not stated)
inactive: [1] -5.52% | [2] | [3] -1.92% | [4]

COc1cc(O[C@@H]2O[C@H](CO[C@H]3OC[C@](O)(CO)[C@H]3O)[C@@H](O)[C@H](O)[C@H]2O)cc(OC)c1O
inactive: [1] -3.27% | [2] | [3] | [4] -4.07%

O=C(OC[C@H]1O[C@@H](Oc2ccccc2CO)[C@H](O)[C@@H](O)[C@@H]1O)c1ccccc1
inactive: [1] -0.775% | [2] 0.855% | [3] 3.27% | [4]

Cc1ccc(-c2c(-c3nn(C)c4ncnc(N5CC[C@H](N6CCCCC6)C5)c34)cnn2C)cc1
inactive: [1] -0.469% | [2] | [3] -0.872% | [4]

— PubChem BioAssay (NCATS)
